LmPK inhibitor – blocks Leishmania mexicana pyruvate kinase activity; Q27686; purified LmPK, Kinase-Glo ATP luminescence, 1 h; Potency, µM (doses to about 57.5 µM), without a hit: at the highest dose activity change, negative = inhibition, most hits filed as inhibitors; actives 0.37% (n = 290,000); further: potency means the concentration at half of the fitted maximal effect; on the % scale 0 is the no-effect control and ±100 the full control effect
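Kinase-Glo luminescence read after 1 h RT reaction of 0.1 nM LmPK with 0.5 mM PEP and 0.1 mM ADP. Activity scaled between uninhibited and enzyme-free controls.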
FBPA Giardia inh – blocks Giardia fructose-bisphosphate aldolase activity; purified Giardia FBPA; AID 2451; A8B2U2; actives 0.71% (n = 290,000); Potency, µM (top dose mostly 59.6 µM), for inactives: at the top dose activity, negative = inhibition, usual class: inhibitors; further: potency means the concentration at half of the fitted maximal effect; on the % scale 0 is the no-effect control and ±100 the full control effect; nearly all actives have a fitted effect of over 55% in size
Target sequence (A8B2U2 whole entry, looked up): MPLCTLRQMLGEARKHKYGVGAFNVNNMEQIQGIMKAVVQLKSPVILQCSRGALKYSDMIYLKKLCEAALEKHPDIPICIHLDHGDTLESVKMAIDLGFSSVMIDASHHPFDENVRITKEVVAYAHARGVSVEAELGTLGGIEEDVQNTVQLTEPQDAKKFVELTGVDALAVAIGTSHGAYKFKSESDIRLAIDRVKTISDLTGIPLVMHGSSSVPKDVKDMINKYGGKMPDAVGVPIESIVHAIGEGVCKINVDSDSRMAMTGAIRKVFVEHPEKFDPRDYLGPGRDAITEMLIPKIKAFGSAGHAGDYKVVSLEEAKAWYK
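Giardia FBPA (40 nM reagent) was preincubated 10 min at RT with compound (up to 57.5 uM final), then substrate plus GAPDH/TPI/NAD/arsenate coupling system with diaphorase/resazurin was added; resorufin fluorescence (525/598 nm) was read after 20 min.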
Cycloheximide cs – counter-screen for Shiga toxin inhibitors: cycloheximide protein synthesis inhibition. max response, %. actives 12% (n = 300,000). cell reporter, cycloheximide protein synthesis inhibition counterscreen. AID 2314; in the data active means max response mostly above about 13%, no sharp cut-off; inactive means mostly below about 14%; further: read at 38.3 µM for the half of the compounds with a filed dose; 0% is about no effect
NS1 inh – inhibitors of influenza NS1 protein function | Potency, µM (titrated, usually from 46.1 µM), for inactives: at the highest dose activity, positive = more growth | actives 0.4% (n = 270,000); calls by dose curve; further: potency means the concentration at half of the fitted maximal effect; actives are rising curves; nearly all actives have a fitted effect of over 50% in size
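Compounds were scored for reversing the slow growth caused by influenza A NS1 in S. cerevisiae, measured by optical density at 600 nm. Assay medium contained 2% galactose at pH 6.0; NS1-free yeast of the same strain were the positive control.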
Shiga toxin inh – Shiga toxin inhibition | Vero cells, Shiga toxin protein synthesis inhibition reporter | AID 2315 | actives 9.2% (n = 290,000) | inhibition, % at 38.7 µM; in the data active means inhibition mostly above about 28%, no sharp cut-off; inactive means mostly below about 43%; further: 0% is about no effect
Active calls of the source: *; ? = inconclusive; . = no result given; + = active, no number; [ ] = remark or other dose. A selection: hits, their analogues and other compounds. The true share with any hit is near 14%. Unless noted, the call rests on the fitted dose curve; in most records, active means well fitted curve in the direction sought with a large enough effect; inconclusive means small, poorly fitted or top-dose-only effect, or another doubt; inactive means no such curve, though single readings can be large; an effect the other way counts as inactive or inconclusive.

SMILES | LmPK inhibitor | FBPA Giardia inh | Cycloheximide cs | NS1 inh | Shiga toxin inh
O=C(O)c1cc(NN=C2CCN(Cc3ccccc3)CC2)ccc1Cl | 4% | -19% | 1 | -1% | 12
CCN(CC)C(NC(=O)c1ccccc1)C(=O)c1ccccc1 (configuration not stated) | 2% | -1% | 55* | 4% | 40
COc1ccc(OC)c(C(=O)c2coc3ccc(OC(C)=O)cc23)c1 | 3% | 0% | 25 | -5% | 38*
Cc1cc2cc(CNC(=O)c3ccc(S(=O)(=O)N4CCCCC4)cc3)ccc2n1C | -4% | -29% | 9 | 1.3µM* | 17
CC1CCN(C(=O)c2cc(S(=O)(=O)N3CCCCC3)c[nH]2)CC1 | 1% | -9% | 1 | 7% | 2
CCC(=O)Nc1ccc(C(=O)c2ccccc2)cc1 | 2% | 2% | 20* | -53% | 35
COc1ccc(C(=O)NC(=S)N2CCCC2)cc1 | -7% | . | -4 | 1% | -16
CCc1c(C)sc(NC(=O)c2cc(C)on2)c1C#N | 0% | -3% | 4 | -28% | 20
Cc1ccc(N2CC(C(=O)Nc3nnc(SCC(N)=O)s3)CC2=O)cc1C (configuration not stated) | 3% | 11% | -1 | -1% | 14
COc1cc(CNc2ccc(N3CCN(C(C)=O)CC3)cc2)ccc1OCc1ccc(F)cc1 | -1% | -14% | 25* | 2% | 75*
CCOc1ccc(OCc2cccc(C(=O)N3CCCC3)c2)cc1 | 2% | -20% | 87* | -53% | 139*
Oc1ccc(/C(Cc2ccccn2)=N\Nc2ccccc2)c(O)c1 | 25% | ? | -1 | . | -5
Cn1cc([N+](=O)[O-])c(C(=O)NC2CCCC2)n1 | -4% | 5% | 6 | 0% | -9
Cc1ccc(NC(=O)NCC2CC2(Cl)Cl)cc1 (configuration not stated) | 1% | 14% | 31* | -19% | 125*
O=C(Nc1cccc2cccnc12)c1cccnc1 | 0% | 0% | -1 | -8% | -8
O=C(NCc1ccccn1)C(=O)NCc1ccccn1 | 1% | 0% | 6 | . | 10
CC(C)c1ccc(NC(=O)Cn2nnc(C(=O)NCc3ccco3)c2N)cc1 | 5% | -3% | 10 | -1% | -3
Cc1ccc(C(=O)COC(=O)c2ccccc2NC(=O)c2ccccc2)cc1[N+](=O)[O-] | 2% | 7% | -1 | 20% | -2
CCc1ccc(NC(=O)CCNC(=O)N2C[C@H]3C[C@@H](C2)c2cccc(=O)n2C3)cc1 | -4% | 3% | 27* | -6% | 31*
CCCc1cc(C(=O)Nc2sc(C)c(CC)c2C#N)no1 | 2% | -7% | 13* | -8% | 40
CC(=O)NCCc1nc2cc(NC(=O)c3cccc([N+](=O)[O-])c3)ccc2n1C | 1% | 2% | 20 | -1% | 23
COc1cc(/C=N/O)ccc1OCc1ccccc1Cl | -6% | -8% | 48* | -1% | 86*
CCCCCCCCCCN1CCOCCOCCN(CCCCCCCCCC)CCOCCOCC1 | . | 2% | -2 | . | -2
O=C(O)CCC(NC(=S)Nc1ccccc1)C(=O)O (configuration not stated) | 9% | -25% | 2 | 6% | 4
COc1ccc(-c2csc(/C=C/c3ccc4c(c3)OCO4)n2)cc1OC | 0% | -12% | 7 | 9% | 28
SMILES | LmPK inhibitor | FBPA Giardia inh | Cycloheximide cs | NS1 inh | Shiga toxin inh
COc1ccc(S(=O)(=O)NCCCn2ccnc2)cc1Cl | 2% | 5% | -1 | 10% | 1
N/C(=N\OC(=O)Cc1cccs1)c1ccc(Cl)cc1 | -1% | -1% | 31* | 7% | 41*
COc1ccc(C(=O)Nc2cccc(C(=O)NCc3ccco3)c2)cc1 | 3% | -4% | 12* | -2% | 21
O=C(CN1C(=O)S/C(=C\c2ccccc2)C1=O)NC1CCS(=O)(=O)C1 (configuration not stated) | -3% | . | 1 | 4% | 10
Cc1cc2n(n1)C(c1ccccc1)Nc1ccccc1-2 (configuration not stated) | -2% | -1% | 9 | -9% | 14
COCCOC(=O)c1[nH]c2c(c1C)C(=O)CC(c1ccccc1)C2 (configuration not stated) | 1% | -2% | 4 | -1% | 3
CCc1ccc(NC(=O)Nc2ccc3c(c2)CCC3)cc1 | -1% | . | 32* | 12% | 62*
CC(=O)NCCC1CCN(C(=O)C2CCC(=O)N(C3CCCC3)C2)CC1 (configuration not stated) | -8% | . | 18 | 10% | -5
O=C(Cc1ccccc1F)OCN1C(=O)c2ccccc2C1=O | -4% | . | 10 | -3% | 8
CC(=O)c1ccc(N2CCN(C(=S)Nc3cccc(Cl)c3)CC2)cc1 | 5% | 8% | -1 | ? | -6
Cc1cc(OCC(=O)N2CCCC2)cc(C)c1Cl | -12% | 18% | 9.4* | -9% | -2
COc1cccc(CNc2ccc(S(N)(=O)=O)cc2)c1OC | 3% | 0% | -1 | 0% | -10
O=C(Cc1ccccc1[N+](=O)[O-])NCc1ccc(Cl)cc1Cl | -3% | 0% | 44* | -16% | 87*
CCC(C)C1NC(=O)C(CCNCS(=O)(=O)O)NC(=O)C(NC(=O)C(CCNCS(=O)(=O)O)NC(=O)C(NC(=O)C(CCNCS(=O)(=O)O)NC(=O)CCCCC(C)C)C(C)O)CCNC(=O)C(C(C)O)NC(=O)C(CCNCS(=O)(=O)O)NC(=O)C(CCNCS(=O)(=O)O)NC(=O)C(C(C)CC)NC1=O (configuration not stated) | . | -3% | . | . | .
CC(=O)Nc1ccc(SCC(=O)Nc2ccccc2-c2ccccc2)cc1 | 5% | 2% | 6 | -6% | 14
CCc1ccc(NC(=S)Nc2ccc3cn[nH]c3c2)cc1 | 7% | -18% | 14 | -3% | 50*
Cc1sc(NC(=O)c2ccccc2)c(C#N)c1-c1ccccc1 | -1% | -15% | 43* | 12% | 26*
COc1ccc(S(=O)(=O)Nc2c(C(=O)O)[nH]c3ccccc23)cc1 | -1% | -8% | -5 | -1% | -1
CS(=O)(=O)N1CCN(c2ccccc2NC(=O)Nc2cccc(Cl)c2)CC1 | -1% | -4% | 7 | -2% | 12
CC(=O)Nc1ccc(Nc2cc(C)c3ccccc3n2)cc1 | 3% | 2% | -3 | -13% | 61
CC(C)NC(=O)c1cc(-c2cccs2)on1 | -12% | 2% | 31* | 5% | 57*
CCOC(=O)C1CCCN(C(=O)C2CCN(S(=O)(=O)c3ccc4ccccc4c3)CC2)C1 (configuration not stated) | -4% | . | -2 | -25% | -6
